Screens (PubChem)
L3MBTL1 inh – blocks human L3MBTL1 | Q9Y468 | AlphaScreen L3MBTL1–H3K9me1 peptide binding | Potency, µM (series often up to 57.1 µM), for inactives: at the highest dose activity, negative = inhibition, most hits filed as inhibitors | 230,000 compounds, 0.66% hits; note: % is set by controls: 0 for no effect and ±100 for the full control effect; nearly all actives have a fitted effect of over 60% in size
Target sequence (Q9Y468 whole entry, looked up): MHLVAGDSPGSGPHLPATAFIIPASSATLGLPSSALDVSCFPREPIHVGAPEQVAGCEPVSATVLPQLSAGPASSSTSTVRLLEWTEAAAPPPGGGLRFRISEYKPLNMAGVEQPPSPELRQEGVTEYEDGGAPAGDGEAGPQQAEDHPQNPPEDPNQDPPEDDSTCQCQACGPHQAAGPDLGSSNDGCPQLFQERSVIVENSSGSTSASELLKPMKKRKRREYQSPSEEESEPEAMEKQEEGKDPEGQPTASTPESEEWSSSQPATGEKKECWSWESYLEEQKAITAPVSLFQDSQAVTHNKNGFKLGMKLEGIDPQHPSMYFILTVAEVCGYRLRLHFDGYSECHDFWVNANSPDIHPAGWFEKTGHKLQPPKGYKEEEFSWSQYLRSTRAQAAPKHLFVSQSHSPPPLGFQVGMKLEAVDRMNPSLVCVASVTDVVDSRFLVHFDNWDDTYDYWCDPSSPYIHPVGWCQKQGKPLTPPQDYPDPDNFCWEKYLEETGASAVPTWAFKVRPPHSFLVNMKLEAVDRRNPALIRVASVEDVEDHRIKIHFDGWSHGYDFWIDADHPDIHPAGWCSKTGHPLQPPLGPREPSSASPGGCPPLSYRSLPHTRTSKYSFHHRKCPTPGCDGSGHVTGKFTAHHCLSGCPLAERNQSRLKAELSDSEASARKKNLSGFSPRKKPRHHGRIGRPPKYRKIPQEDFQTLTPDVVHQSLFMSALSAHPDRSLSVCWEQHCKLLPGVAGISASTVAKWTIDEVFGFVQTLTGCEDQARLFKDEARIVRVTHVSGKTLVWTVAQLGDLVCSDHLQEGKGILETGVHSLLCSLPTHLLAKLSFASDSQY
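L3MBTL1 (50 nM) pre-complexed 30 min with biotinylated H3(1-15)K9me1 peptide (75 nM), then compounds added for 30 min at room temperature; AlphaScreen streptavidin donor/nickel chelate acceptor beads (10 ug/mL final) read after 30 min dark incubation.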
HP1b chromo inh – HP1-beta chromodomain-methylated histone interaction inhibition; P83916; AlphaScreen HP1-beta / biotin-H3K9me3 peptide binding; Potency, µM (doses to about 114 µM), inactives show at the top dose activity change, negative = inhibition, most hits filed as inhibitors; 390,000 compounds, 0.56% hits; AID 540317; note: nearly all actives have a fitted effect of over 70% in size
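AlphaScreen: HP1-beta (50 nM) preformed 30 min with biotin-H3(1-18)K9me3 peptide (50 nM) in PBS pH 7.4, 0.01% Tween-20. Compound added for 30 min at RT, then streptavidin donor/nickel chelate acceptor beads (10 ug/mL) for 30 min.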
BAZ2B block – BAZ2B (human) inhibition; Potency, µM (highest dose often 114 µM), without a hit: at the top dose activity change, negative = inhibition, most hits filed as inhibitors; 360,000 compounds, 4.4% hits; AID 504333; AlphaScreen BAZ2B-H3K14Ac peptide displacement; Q9UIF8; note: % is set by controls: 0 for no effect and ±100 for the full control effect; nearly all actives have a fitted effect of over 60% in size
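Multi-concentration screen (max 110 uM) measuring displacement of acetylated histone H3 peptide from BAZ2B by AlphaScreen, using 50 nM protein, 50 nM peptide and 10 ug/mL streptavidin donor plus Ni-chelate acceptor beads.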
JMJD2A Tudor inh – blocks the human JMJD2A Tudor domain. O75164. AlphaScreen JMJD2A-Tudor / H3K4me3 peptide binding. Potency, µM (highest dose often 114 µM), for the others: at the highest dose activity change, negative = inhibition, hits mostly inhibitors. 390,000 compounds, 4.4% hits. AID 504339; note: % is set by controls: 0 for no effect and ±100 for the full control effect; nearly all actives have a fitted effect of over 50% in size
G9a inh – blocks human histone lysine methyltransferase G9a; Q96KQ7; G9a H3K9 monomethylation, AlphaScreen, 2 h; Potency, µM (series often up to 102 µM), inactives show at the highest dose activity, negative = inhibition, usual class: inhibitors; 350,000 compounds, 8.8% hits; note: % is set by controls: 0 for no effect and ±100 for the full control effect; nearly all actives have a fitted effect of over 75% in size
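Quantitative HTS format: methyltransferase activity on a biotin-tagged H3K9 peptide is measured by AlphaScreen, using a rabbit anti-monomethyl-H3K9 antibody with streptavidin donor and anti-IgG acceptor beads. Final levels are 20 nM enzyme, 500 nM peptide, 20 uM SAM; 2 h RT.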
* marks the source's active call; other numbers are inactive results; ? = inconclusive; / = no result given; ! = not active in a repeat; [ ] = another dose, or the depositor's remark. This is a sample that favours compounds with a hit; in the whole collection about 11% have one here. Calls come from the whole dose curve; as a rule, active = well fitted inhibition curve with a large enough effect; inconclusive = small, poorly fitted or top-dose-only effect; inactive = no such curve, though single readings can be large or run the other way. Potency is the fitted concentration of half-maximal effect.

SMILES	L3MBTL1 inh	HP1b chromo inh	BAZ2B block	JMJD2A Tudor inh	G9a inh
COc1ccc(Cl)cc1NC(=O)Cn1ncc2c3ccccc3n(Cc3ccccc3)c2c1=O	/	20.5%	-3.3%	1.7%	-29.3%[59 µM]
CC1CCc2[nH]c3ccc(C(=O)NCC4CCCO4)cc3c2C1 (stereo unspecified)	-14.0%	?	-38.1%	?	44.7µM*
CC(=O)Nc1ccc(/C=C2\Sc3ccccc3C2=O)cc1	0.7%	26.9%	?	3.6%	-0.4%
CN(C)c1ccc(N=c2sc3ccccc3n2C)cc1	/	10µM*	7.94µM*	10µM*	?
C#CCOCCOCCOCCNc1nc(N2CCN(C(=O)CCCCCCCCCCNC(=O)[C@H](CCCCN)n3cc(CCO)nn3)CC2)nc(N2CCN(C(=O)CCCCCCCCCCNC(=O)[C@@H]([C@H](C)O)n3cc(C)nn3)CC2)n1	-95.6%	-23.5%	50.1µM*	79.4µM*	-1.0%[2.33 µM]
CN(C)S(=O)(=O)c1ccc(C(=O)N2CC(=O)Nc3ccc(Br)cc3C2c2ccc(F)cc2)cc1 (stereo unspecified)	/	28.6%	1.0%	-8.2%	12.3%[59 µM]
CCOc1ccccc1CN(CCc1ccc2c(c1)OCO2)Cc1cccc(OC)c1OC	/	?	50.1µM*	4.47µM*	2.51µM*
N#C/C(=N\Nc1ccc(Cl)cc1)C(N)=S	/	-31.1%	?	?	/
O=C(NCc1ccccc1)/C(=C\c1ccc([N+](=O)[O-])cc1)NC(=O)c1ccco1	/	17.2%	-20.4%	-7.6%	9.3%
CSc1nnc(-c2ccccc2Cl)n1N	/	19.0%	-4.3%	10.3%	-31.6%[12.7 µM]
C[C@H]1CC[C@H]2C(=O)N3[C@H](c4cccc(N5CCCC5=O)c4)[C@@H](C)CC[C@H]3C(=O)N2[C@@H]1c1cccc(N2CCCC2=O)c1	-5.0%	/	-38.4%	/	50.1µM*
COC(=O)c1[nH]c2ccccc2c1NC(=O)CN1CCN(c2cccc(Cl)c2)CC1	-13.3%	17.1%	-23.0%	-29.1%	7.9%
COCCN(Cc1cc2cc3c(cc2nc1Cl)OCO3)C(=O)c1ccc(C)cc1	28.2µM*	16.3%	10µM*	-7.4%	-24.1%
O=c1c(O)c(-c2ccc(O)cc2O)oc2cc(O)cc(O)c12	?	/	50.1µM*	/	39.8µM*!
CC1CCCC(C)N1S(=O)(=O)c1ccc(NC(=O)CNC2CCCC2)cc1 (stereo unspecified)	/	2.2%	-4.4%	-17.3%	44.7µM*
Cc1ccccc1N/N=C/c1ccc(C#N)cc1	-8.1%	11.6%	?	-32.4%	10µM*
O=C(c1cnn2c1NC(c1ccco1)CC2C(F)(F)F)N1CCN(c2cccc(Cl)c2)CC1 (stereo unspecified)	-13.8%	20.1%	?	-22.8%	10µM*
Cc1cccc(CC2SC(N)=NC2=O)c1 (stereo unspecified)	/	-8.3%	1.1%	-9.0%	50.1µM*
C=CCc1cc(Cl)ccc1OCCOCCNC(C)CC (stereo unspecified)	8.5%	?	50.1µM*	1.41µM*	10µM*
Cc1cc(NC(=O)c2ccc(Cl)c(S(=O)(=O)N3CCCCC3)c2)no1	/	17.6%	-21.8%	-11.8%	21.7%
O=C(C1=NN[C@@H]2C(=O)N(c3cccc(C(F)(F)F)c3)C(=O)[C@H]12)c1cnccn1	-2.1%	45.7%	-34.2%	?	39.8µM*
Cc1ccc(-c2cc(C(=O)OCC(=O)N(C)c3c(N)n(Cc4ccccc4)c(=O)[nH]c3=O)c3ccccc3n2)o1	7.1%	29.9%	9.8%	-15.8%	?
COc1cc(OC)cc(C(=O)N2CCN(C3CCC(C)CC3)CC2)c1 (stereo unspecified)	/	?	/	56.2µM*	/
COCCn1c(=S)[nH]c2cc(C(=O)NCC3CCCO3)ccc2c1=O (stereo unspecified)	2.0%	23.7%	?	17.8µM*	?
CC1(C)C(=O)N(CC(=O)Nc2ccc(OC(F)(F)F)cc2)c2ccccc21	/	25.6%[57 µM]	5.6%	-11.0%	14.7%[59 µM]
SMILES	L3MBTL1 inh	HP1b chromo inh	BAZ2B block	JMJD2A Tudor inh	G9a inh
CCCc1nn2c(=O)cc(COC(=O)c3ccccc3NC(=O)c3ccc(Cl)cc3)nc2s1	/	13.0%	-12.2%	-28.8%	4.8%[59 µM]
COc1cc(NC(=O)CCCOc2cc(=O)n(C)c3ccccc23)cc(OC)c1OC	/	31.9%	-2.9%	-17.5%	5.4%[59 µM]
Cc1ccc(NS(=O)(=O)c2ccc3c(ccn3C)c2)cc1C	/	/	/	-17.0%	/
Cn1c(SCC(=O)Nc2ccccc2)nnc1-c1ccc2nonc2c1	6.3%	25.1%	1.3%	-4.9%	-3.7%[59 µM]
COc1ccc(C(=O)NCC(c2ccc3c(c2)OCO3)N2CCN(c3ccccc3F)CC2)cc1 (stereo unspecified)	/	20.0%[57 µM]	-25.5%	-33.9%	-26.7%[59 µM]
CN(C)CCN(C(=O)CCc1ccccc1)c1nc2c(F)cc(F)cc2s1	/	16.0%	/	-27.4%	50.1µM*
CC1(c2ccc([N+](=O)[O-])cc2)NC(=O)N(CC(=O)Nc2cccnc2Cl)C1=O (stereo unspecified)	5.1%	5.7%	8.8%	-7.6%	17.5%[2.33 µM]
CN1C(=O)c2ccccc2Sc2ccc(NC(=O)COc3ccc(Cl)cc3)cc21	/	-7.0%	-9.3%	-19.3%	-2.3%[59 µM]
O=C(c1cnc(N2CCCCC2)c2ccccc12)N1CCN(c2ccc(F)cc2)CC1	/	18.0%[57 µM]	-23.5%	?	-6.7%[59 µM]
Cc1ccc(S(=O)(=O)CCC(=O)OCC(=O)N2CCN(S(=O)(=O)c3ccccc3)CC2)cc1	5.8%	35.3%	8.5%	-16.4%	50.1µM*
O=C(CN1CCC(n2nnc3cc(F)ccc32)CC1)NCc1ccco1	-18.5%	12.4%	79.4µM*	-23.5%	?
Cc1cc(/C=N/n2cnnc2)c(C)n1-c1ccccc1	/	0.5%	-13.2%	-5.6%	6.0%[59 µM]
Cc1ccc(-c2nc(CS(=O)(=O)CC(=O)N3CCN(c4ccccc4)CC3)c(C)o2)cc1	/	2.6%	56.2µM*	?	-38.0%[59 µM]
Cc1cc(N2O[C@H]3C=C[C@@H]2C3)no1	8.8%	-0.7%	/	79.4µM*	/
Cc1ccccc1Oc1nc2c(c(=O)n(C)c(=O)n2C)n1Cc1ccc(Br)cc1	/	32.3%	-11.4%	-7.6%	-50.5%[59 µM]
CN(C)C(=S)SCCn1c(N)nc(N(C)C)nc1=O	0.6%	15.9%	0.5%	-10.1%	/
COc1ccc(C2=C(C)C(N3CCC(C(=O)NCc4ccco4)CC3)=NS2(=O)=O)cc1	/	13.1%	-14.8%	-6.3%	2.9%[59 µM]
N#Cc1c(N2C(=O)C3C4C=CC(C4)C3C2=O)sc2c1CCC2 (stereo unspecified)	15.6%	28.6%	7.6%	-13.3%	-16.9%[12.7 µM]
COc1ccc(CCNC(=O)/C=C/c2ccco2)cc1	-4.8%	?	?	31.6µM*	/
Cc1cc(C)n(C(=O)CNC(=O)Cc2ccccc2)n1	4.8%	?	/	-9.8%	17.3%[59 µM]
